What is called AC50 is the concentration giving half of the maximal activity seen.

Molecules are shown by their SMILES. “And” between values parts separate entries of the source, which are not always exact repeats. Identical values can stand only once. Records with an inconclusive call do not appear. The source made the active and inactive calls. How the source made its calls: active means hit-call score of the fitted dose curve at least 0.9, where 1 is the maximum; inconclusive means response in the unintended direction; inactive means score below 0.9.

Our source for the outcome and AC50 values is PubChem BioAssay (EPA / NIEHS).

This assay deals with zebrafish Peroxisome Proliferator-activated Receptor gamma (PPARg), gene 557037. Nature of the assay: ATG_zfPPARg_XSP2: Attagene TRANS-FACTORIAL Multi-Species (XSP2) HepG2 Assay for zebrafish Peroxisome Proliferator-activated Receptor gamma (PPARg) (AID 2283833).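 Further: actives increase reporter signal over DMSO so AC50 reflects activation.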 The method, then:
ATG_XSP2_multi-species_TRANS is a cell-based, multiplexed assay created by modifying the existing Attagene TRANS-FACTORIAL system to include a panel of nuclear receptors from some or all the following species: human (Homo sapiens), mouse (Mus musculus), frog (Xenopus laevis), zebrafish (Danio rerio), chicken (Gallus gallus), and turtle (Chrysemys picta). The ECOTOX-FACTORIAL format uses HepG2, a human liver cell line, with measurements taken at 24 hours after chemical dosing in a 24-well plate. Xsp2 included 3 nM 6-alpha-fluorotestosterone and 1.5 nM norgestrel to stimulate the androgen receptor.ATG_zfPPARg_XSP2 is one of 29 assay components measured or calculated from the ATG_XSP2_multi-species_TRANS assay. It is designed to make measurements of mRNA induction, a form of inducible reporter, as detected with fluorescence intensity signals by Reverse transcription polymerase chain reaction (RT-PCR) and Capillary electrophoresis technology.The assay endpoint ATG_zfPPARg_XSP2 was analyzed in the positive analysis fitting direction relative to DMSO as the negative control and baseline of activity. Using a type of inducible reporter, measures of mRNA for gain-of-signal activity can be used to understand the reporter gene at the transcription factor-level as they relate to the gene PPARg. Furthermore, this assay endpoint can be referred to as a primary readout, because this assay has produced multiple assay endpoints where this one serves a reporter gene function. To generalize the intended target to other relatable targets, this assay endpoint is annotated to the nuclear receptor intended target family, where the subfamily is non-steroidal.
Human liver HepG2 cells are transiently transfected with multiple reporter transcription units (MRTUs) in 6-well plates using FuGene 6 reagent (Roche; 3 ml FuGene/1 mg DNA). The MRTU constructs are regulated by a cis-regulating element (promoter). […] A major difference between the CIS and TRANS system is that in CIS activities of endogenous TFs are measured, whereas the TRANS assay evaluates changes in activities of exogenous, chimeric NR-Gal4 proteins. […] At the end of 24 hour incubation, total RNA was isolated using TriZol reagent (Invitrogen). The isolated RNA is then reverse-transcribed using oligo(dT) primer and Mo-MLV reverse transcriptase (Invitrogen) with DNAse I (Ambion) treatment for 30 min. The one-tenth of the produced cDNA was amplified by PCR using Taq DNA polymerase (Invitrogen) and two reporter sequence-specific primers. The PCR products were fluorescently labeled by primer extension with 6-arboxyfluorescein (6-FAM) 5'-labeled reporter sequence-specific primer (2 min at 95 C, 20 s at 68 C and 10 min at 72 C) and these products were digested with 5U of HpaI (New England Biolabs) for 2h at 37 C. The fragments were purified using Qiaquick PCR columns (Qiagen), analyzed on an ABI 3130xL genetic analyzer (Applied Biosystems) with peak positions identified by using a set of X-rhodamine (ROX)-labeled MapMarker1000 molecular weight standards (BioVentures). The raw capillary electrophoresis data was processed using Attagraph software (Attagene).
Regarding `CC(C)(C)c1cc(O)ccc1O`, the molecule was classed as inactive. Take `COP(=O)(OC)O/C(=C\Cl)c1cc(Cl)c(Cl)cc1Cl`: the concentration at half-maximal activity (AC50) was 47.3 µM (active).

For the molecule `Clc1ccc(C2(Cn3cncn3)CC(Br)CO2)c(Cl)c1` (centres undefined), the molecule was called inactive. On the same count and under the same terms, with `C[C@H]1CCCC(=O)CCC/C=C/c2cc(O)cc(O)c2C(=O)O1` the entry was “inactive”; with `CC(=O)C=C(C)C`, “inactive”; with `O=C1C2(Cl)C3(Cl)C4(Cl)C(Cl)(Cl)C5(Cl)C3(Cl)C1(Cl)C5(Cl)C24Cl` (centres undefined), “inactive”.

Consider `CC12CC1(C)C(=O)N(c1cc(Cl)cc(Cl)c1)C2=O` (centres undefined), for which the call was inactive. `Oc1c(I)cc(I)cc1I`: the half-maximal activity concentration (AC50) is 26.1 µM (active) and 23.3 µM (active). Turning to `O=S(=O)(c1ccc(Cl)cc1)c1ccc(Cl)cc1`, the result was inactive. Same read-out and setting: with `CC1(C)CCC(Cc2ccc(Cl)cc2)C1(O)Cn1cncn1` (centres undefined) the entry was “inactive”; with `CC(C)C1CCC(Cc2ccc(Cl)cc2)C1(O)Cn1cncn1` (centres undefined), “inactive”; with `C[C@]12CCC(=O)C[C@@H]1CC[C@@H]1[C@@H]2CC[C@]2(C)[C@@H](O)CC[C@@H]12`, “inactive”. The same measure, in the same setting: the entry for `Oc1ccc(-c2ccccc2)cc1` is “inactive”; for `C[C@]12CC[C@H](O)CC1=CC[C@@H]1[C@@H]2CC[C@]2(C)C(=O)CC[C@@H]12` it is “inactive”.
